Screen size: about 350,000 compounds; about 1,600 (0.46%) were called active.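 The calls were made as follows: active = activation of at least 50%, plus an integration ratio under a set limit after plate pattern correction; inactive = the rest.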 What follows is part of a selection rich in actives, with near analogues and random picks from the rest.

In the test the test system is CRF-binding protein / CRF receptor 2 complex (human). The experiment in a line: activators of CRF-R2 with CRF-BP – cell-based, HEK293, calcium dye fluorescence, uHTS, primary screen (AID 588473).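 Also: plate controls were neutral control wells without compound for no effect and CRF at EC100 for full effect.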 The settings on record: calcium dye fluorescence (FLIPR), at 13.2 µM, hits give high values, percent of saturating CRF peptide response.
In the case of `Cc1ccc(Nc2c(O)nc[nH]c2=O)cc1C`, the activation was -0.7% (inactive).

In the case of `O=C(CCc1nc(-c2ccccc2)no1)Nc1cccc(C(=O)NC2CC2)c1`, the activation was -1.3% (inactive).

Take `CC1(C)O[C@H]2CC(=O)OCC23[C@H]2CC[C@@]4(C)[C@H](c5ccoc5)OC(=O)[C@H]5O[C@]54[C@]2(C)C(=O)C[C@@H]13` (stereo not given in full): the activation is 1.6% (inactive).

Take `CCCCCC(=O)NC(=S)NNC(=O)c1ccc([N+](=O)[O-])cc1`: the activation is 96.3% (active).

In the case of `O=c1oc2ccccc2c(=O)c2ccccc12`, the activation is 0% (inactive).

For the molecule `CC1(C)SC2c3ccccc3C(=O)N2[C@@H]1C(=O)NCc1ccco1` (stereo not given in full), the activation was -0.83% (inactive).

As for `CC(C)C(=O)NC(=S)Nc1ccccc1F`, the activation is -2.1% (inactive).

Turning to `CCCCCCCC[n+]1cccc(C(=O)N2c3c(nc(N)[nH]c3=O)NC(C)C2C)c1` (stereo not given), the activation was -1.35% (inactive).

Take `N#CC1(NC(=O)COC(=O)CCN=C2NS(=O)(=O)c3ccccc32)CCCCC1`: the activation is 8.71% (inactive).

Regarding `C=CCO/N=C/C1=C(O)C(C(=O)OC)C(C)(C)CC1=O` (stereo not given), the activation was 3.2% (inactive).

For the molecule `O=C(CCN1CCN(c2ccccc2)CC1)NNC(=S)Nc1ccccc1`, the activation is -0.17% (inactive).

As to `Cc1nn(CC(=O)NC2CCCCC2)c(=O)c2cccn12`, the activation is -0.23% (inactive).

On to `COc1cc(-c2nnc(NC(=O)CS(=O)(=O)c3ccc(Cl)cc3)o2)cc(OC)c1OC`, for which the activation is 3.74% (inactive).

`CCCn1c(C)cc(/C=C(\C#N)C(=O)OCC(=O)N(C)c2c(N)n(Cc3ccccc3)c(=O)[nH]c2=O)c1C`: the activation is -1.33% (inactive).

Turning to `CCCC(=O)Nc1ncnc2c1ncn2[C@@H]1O[C@@H]2OP(=O)(O)OC[C@H]2[C@H]1OC(=O)CCC`, the activation was -0.33% (inactive).

For the molecule `COc1ccc(/C=C(\C#N)C(=O)ONC2=NCCCCC2)cc1`, the activation is -0.53% (inactive).

On to `CCN1/C(=C/c2ccc3ccc(C)cc3[n+]2CC)Sc2ccccc21`, for which the activation was 143% (active).

As for `COc1ccc(-c2nnc(NC(=O)CS(=O)(=O)c3ccc(Cl)cc3)o2)c(OC)c1`, the activation was -1.55% (inactive).

Take `CCCCC(=O)NNC(=S)NC(=O)C(c1ccccc1)c1ccccc1`: the activation is 135% (active).

Turning to `Cc1ccc(C)c(NC(=O)COC(=O)Cn2c(C)csc2=O)c1`, the activation was 1.31% (inactive).

`O=C(Nc1cccc(Cl)c1)Nc1ccccc1NS(=O)(=O)c1cccs1`: the activation was 38.9% (inactive).

Turning to `COC(=O)c1ccc(C(=O)OC)c(NC(=S)N2CCN(c3cc(Cl)ccc3C)CC2)c1`, the activation is 2.16% (inactive).

Consider `CC(C)n1c(-c2ccncc2)n[nH]c1=S`, for which the activation was -1.12% (inactive).

For `Cc1cccn2c(=O)c(/C=C(\C#N)S(=O)(=O)c3ccc(Cl)cc3)c(N3CCC(C(N)=O)CC3)nc12`, the activation is 9.75% (inactive).

As for `CCOC(=O)/C(C#N)=C/c1ccc(N2CCN(Cc3ccccc3)CC2)cc1`, the activation is 100% (active).

Consider `COc1cc(/C=C2\CCCc3c2nc2ccccc2c3C(=O)O)cc(Cl)c1O`, for which the activation is 0.27% (inactive).

Consider `Cc1ccccc1NC(=O)C(C)c1ccc(-c2ccccc2)c(F)c1` (stereo not given), for which the activation was 1.53% (inactive).

`O=C(/C=C(O)/C=C/c1ccc(O)cc1)/C=C/c1ccc(O)cc1`: the activation is 123% (active).

Regarding `CCCc1nc2c(c(=O)c3ccccc3n2C)c(=O)n1C1CCCCCC1`, the activation is 137% (active).

`Cc1cccn2c(=O)c(/C=C(\C#N)C(N)=O)c(N3CCCCCC3)nc12`: the activation was -2.5% (inactive).

With `COc1ccc(CN2CCn3ncc(C(=O)Nc4ccc(Cl)cc4Cl)c3C2=O)cc1`, the activation is 1.96% (inactive).

Take `CCCN(CCC)c1nc2c(C)cccn2c(=O)c1/C=C1/SC(=S)N(Cc2ccco2)C1=O`: the activation is 36.9% (inactive).

On to `c1ccc(C(=NNc2nc3ccccc3s2)c2ccccn2)cc1`, for which the activation was 5.4% (inactive).

In the case of `CC/C(=N\O)C(C)(C)/[N+]([O-])=C/c1ccc(Br)cc1`, the activation is 0.05% (inactive).

Consider `CCOC(=O)[C@H]1[C@H]2COc3ccccc3[C@@H]2N2C(=O)CN(Cc3ccccc3)C(=O)[C@@]12C`, for which the activation was -0.27% (inactive).

In the case of `Cn1c(SCC(=O)N2CCCc3ccccc32)nc2ccccc2c1=O`, the activation is 3.16% (inactive).

For `CCOc1cc(/C=N/NC(=O)c2c(C)nc3ccc(Cl)cn23)ccc1O`, the activation is -0.91% (inactive).

Consider `Cc1cc(=O)n2nc(N3CCCC(C(=O)NCc4ccc(Cl)cc4)C3)sc2n1` (stereo not given), for which the activation was -0.87% (inactive).

Turning to `CCOc1ccccc1C1CC(c2ccccc2)Nc2nc(N)nn21` (stereo not given), the activation is 8.41% (inactive).

As to `N#C/C(=C\N1CCOCC1)S(=O)(=O)c1ccc(Cl)cc1`, the activation was -0.74% (inactive).

Consider `O=C(CN(c1cc(C(F)(F)F)ccc1Cl)S(=O)(=O)c1ccccc1)NCc1cccnc1`, for which the activation was 1.6% (inactive).

Take `CSc1cccc(NC(=O)CN2C(=O)COc3ccc(S(=O)(=O)N4CCOCC4)cc32)c1`: the activation is -1.06% (inactive).

Turning to `NC(=O)c1ccc(NC(=O)COC(=O)c2c3c(nc4ccccc24)/C(=C\c2ccc4c(c2)OCO4)CCC3)cc1`, the activation is 255% (active).

Regarding `O=C(O)c1ccc(S(=O)(=O)c2ccccc2)s1`, the activation is 0.6% (inactive).

With `COc1cccc(N2CC(NC(=O)c3ccc4ccccc4c3)CC2=O)c1` (stereo not given), the activation was -0.96% (inactive).

On to `COc1ccc(CCNC(=O)C(=O)NCC2OCCN2S(=O)(=O)c2cccs2)cc1OC` (stereo not given), for which the activation is -0.25% (inactive).

Turning to `CCN(CC)c1ccc2cc(C(N)=O)/c(=N\NC(=O)c3ccncc3)oc2c1`, the activation was 264% (active).

As to `Cc1ccc(-c2nn(-c3ccccc3)cc2/C=C2\SC(=S)N(CCCCCC(=O)O)C2=O)o1`, the activation was 60.7% (active).

Turning to `COc1ccc(N(CC(=O)N2CCCCCC2)S(=O)(=O)c2ccccc2)cc1`, the activation is 0.06% (inactive).

On to `COc1ccc(C2=CC(c3cccc(OC)c3)n3nnnc3N2)cc1` (stereo not given), for which the activation was 69.7% (active).

Regarding `CC1CN(Cc2ccccc2)C(=S)NC1=O` (stereo not given), the activation is -2.85% (inactive).

For `CC(C(=O)O)N1C(=O)c2cccc3cccc1c23` (stereo not given), the activation was -0.43% (inactive).

Regarding `COc1cc(OC)cc(C(=O)NC(=S)N2CCN(c3ccc(C(F)(F)F)cc3[N+](=O)[O-])CC2)c1`, the activation was 2.06% (inactive).

In the case of `Cc1nn(C)c(C)c1C(C)NC(=O)c1ccc(OC2CCN(Cc3ccccn3)CC2)cc1` (stereo not given), the activation is 3.71% (inactive).

On to `Cc1nn(-c2ccc(F)cc2)c(Cl)c1/C=C(/CCC(=O)O)c1nc2ccccc2s1`, for which the activation is 0.68% (inactive).

(Values after PubChem BioAssay AID588473 (Sanford-Burnham Center for Chemical Genomics, 2011).)
